# Reference: PubChem BioAssay (NCATS)
# Records with an inconclusive call do not appear. Entries that show only a call come without a potency. Calls of active or inactive are those of the source. Calls follow the shape of the dose curve; as a rule, active = well fitted inhibition curve with a large enough effect; inconclusive = small, poorly fitted or top-dose-only effect; inactive = flat fitted curve, though single readings scatter. Where a SMILES comes first, the peptide text is derived from it. Bridges are numbered along the chain shown (N, C = ends). [ ]: non-standard residue; d: D form. The star is where a group is joined. Dab(CH2SO3H) = N[C@@H](CCNCS(=O)(=O)O)C(=O)O; X3 = CC[C@@H](C)CCCCC(=O)*; Dab = NCC[C@H](N)C(=O)O
# Biological target: Voltage-gated inwardly rectifying potassium channel KCNH2 (Homo sapiens) (UniProt Q12809)
# Sequence (Q12809 whole entry, looked up): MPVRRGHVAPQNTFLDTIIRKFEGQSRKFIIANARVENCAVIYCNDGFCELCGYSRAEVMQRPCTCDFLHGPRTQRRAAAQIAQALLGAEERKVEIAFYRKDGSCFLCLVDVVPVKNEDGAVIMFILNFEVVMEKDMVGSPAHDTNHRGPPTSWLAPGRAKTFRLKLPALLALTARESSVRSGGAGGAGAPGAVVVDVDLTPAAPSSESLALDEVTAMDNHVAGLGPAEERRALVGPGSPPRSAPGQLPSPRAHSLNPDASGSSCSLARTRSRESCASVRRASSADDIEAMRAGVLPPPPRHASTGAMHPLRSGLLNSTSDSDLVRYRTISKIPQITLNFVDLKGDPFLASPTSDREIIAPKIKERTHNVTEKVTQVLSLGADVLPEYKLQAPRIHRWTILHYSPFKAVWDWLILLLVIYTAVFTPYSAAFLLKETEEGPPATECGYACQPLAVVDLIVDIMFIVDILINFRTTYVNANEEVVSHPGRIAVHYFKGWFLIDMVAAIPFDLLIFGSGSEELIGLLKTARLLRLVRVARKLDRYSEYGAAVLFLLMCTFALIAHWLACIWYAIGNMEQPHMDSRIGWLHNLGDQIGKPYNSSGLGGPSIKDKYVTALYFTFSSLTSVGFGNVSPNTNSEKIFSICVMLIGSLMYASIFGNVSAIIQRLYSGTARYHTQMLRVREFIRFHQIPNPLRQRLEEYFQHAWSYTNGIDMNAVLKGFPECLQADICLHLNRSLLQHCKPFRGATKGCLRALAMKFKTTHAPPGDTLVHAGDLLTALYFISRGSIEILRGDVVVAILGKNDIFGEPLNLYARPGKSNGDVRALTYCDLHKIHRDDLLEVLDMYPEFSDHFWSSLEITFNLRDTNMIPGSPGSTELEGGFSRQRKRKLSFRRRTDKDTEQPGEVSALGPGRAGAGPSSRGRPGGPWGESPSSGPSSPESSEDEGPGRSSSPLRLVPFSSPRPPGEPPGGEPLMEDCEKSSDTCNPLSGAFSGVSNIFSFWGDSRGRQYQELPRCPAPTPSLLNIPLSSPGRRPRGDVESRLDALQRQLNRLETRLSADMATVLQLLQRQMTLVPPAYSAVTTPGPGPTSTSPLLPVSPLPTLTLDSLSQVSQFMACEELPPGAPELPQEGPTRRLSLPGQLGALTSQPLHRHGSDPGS
# Assay: qHTS Assay for Small Molecule Inhibitors of the Human hERG Channel Activity (AID 588834);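 also: lower thallium flux fluorescence means stronger hERG block; nearly all actives have a fitted effect of over 50% in size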
# Conditions: U2OS BacMam hERG, FluxOR thallium flux fluorescence; series mostly up to 46.1 µM
# In short: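 Step 1: BacMam hERG transduction of U2OS, 4 hrs RT. Step 2: overnight 37 °C, plate 2000 cells/well, 4 hr. Step 3: FluxOR load, compound 10 min, stimulate, read fluorescence.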
# Potency is read from the fitted curve at half-maximal effect.
row,SMILES,Potency
1,CCOC(=O)C1=CC2(CC)CCCN3CCc4c(n1c1ccccc41)C32 (stereo not drawn),0.0891 µM (active)
2,CCC(=O)O[C@]1(C(=O)CCl)[C@@H](C)C[C@H]2[C@@H]3C[C@H](F)C4=CC(=O)C=C[C@]4(C)[C@@]3(F)[C@@H](O)C[C@@]21C,inactive
3,CC(=O)OCC(=O)[C@@]12OC3(CCCC3)O[C@@H]1C[C@H]1[C@@H]3CCC4=CC(=O)C=C[C@]4(C)[C@@]3(F)[C@@H](O)C[C@@]12C,inactive
4,NCc1ccccc1CC(=O)N[C@@H]1C(=O)N2C(C(=O)O)=C(CSc3nnnn3CC(=O)O)CS[C@H]12,inactive
5,CC[C@@H](C)CCCCC(=O)N[C@@H](CCNCS(=O)(=O)O)C(=O)N[C@H](C(=O)N[C@@H](CCNCS(=O)(=O)O)C(=O)N[C@H]1CCNC(=O)[C@H]([C@@H](C)O)NC(=O)[C@H](CCNCS(=O)(=O)O)NC(=O)[C@H](CCNCS(=O)(=O)O)NC(=O)[C@H](CC(C)C)NC(=O)[C@@H](CC(C)C)NC(=O)[C@H](CCNCS(=O)(=O)O)NC1=O)[C@@H](C)O (X3-[Dab(CH2SO3H)]T[Dab(CH2SO3H)][Dab][Dab(CH2SO3H)][dL]L[Dab(CH2SO3H)][Dab(CH2SO3H)]T; lactam 4-C),inactive
6,CNc1cc(OC)c(C(=O)N[C@H]2CCN(Cc3ccccc3)[C@H]2C)cc1Cl,12.6 µM (active)
7,N[C@H](C(=O)O)[C@@H]1CC(Cl)=NO1,inactive
8,O=C(O)C[C@H](O)C[C@H](O)/C=C/c1c(C2CC2)nc2ccccc2c1-c1ccc(F)cc1,inactive
9,C=C[C@]1(C)C[C@@H](OC(=O)CSC(C)(C)CNC(=O)[C@H](N)C(C)C)[C@]2(C)[C@H](C)CC[C@]3(CCC(=O)[C@H]32)[C@@H](C)[C@@H]1O,7.08 µM (active)
10,CC[C@H]1OC(=O)[C@H](C)[C@@H](O[C@H]2C[C@@](C)(OC)[C@@H](O)[C@H](C)O2)[C@H](C)[C@@H](O[C@@H]2O[C@H](C)C[C@H](N(C)C)[C@H]2O)[C@](C)(O)C[C@@H](C)/C(=N\OCOCCOC)[C@H](C)[C@@H](O)[C@]1(C)O,inactive
11,CO/N=C(\C(=O)N[C@@H]1C(=O)N2C(C(=O)O)=C(CSc3cnns3)CS[C@H]12)c1csc(N)n1,inactive
12,C=C(NC(=O)C(=C)NC(=O)c1csc(C2=N[C@@H]3c4csc(n4)[C@H]4NC(=O)c5csc(n5)[C@H]([C@](C)(O)[C@@H](C)O)NC(=O)[C@H]5CSC(=N5)C(=CC)NC(=O)C([C@@H](C)O)NC(=O)c5csc(n5)[C@]3(CC2)NC(=O)[C@H](C)NC(=O)C(=C)NC(=O)[C@H](C)NC(=O)C([C@@H](C)CC)NC2C=Cc3c([C@H](C)O)cc(nc3C2O)C(=O)O[C@@H]4C)n1)C(N)=O (stereo partly drawn),inactive
13,CC1(C)S[C@@H]2[C@H](NC(=O)Cc3ccccc3)C(=O)N2[C@H]1C(=O)O,inactive
14,CCC1OC(=O)C[C@@H](O)[C@H](C)[C@@H](O[C@@H]2O[C@H](C)C[C@H](N(C)C)[C@H]2O)[C@@H](CC=O)C[C@@H](C)C(=O)/C=C/[C@]2(C)OC2C1C (stereo partly drawn),inactive
15,O=C(O)C1CCCN1 (stereo not drawn),inactive
16,CC(=O)OCC(=O)[C@@]1(O)CC[C@H]2[C@@H]3C[C@H](C)C4=CC(=O)C=C[C@]4(C)[C@H]3[C@@H](O)C[C@@]21C,inactive
17,CO[C@H]1C[C@H](O[C@H]2[C@H](C)[C@@H](O[C@@H]3O[C@H](C)C[C@H](N(C)C)[C@H]3OC(C)=O)[C@@H](C)C[C@]3(CO3)C(=O)[C@H](C)[C@@H](OC(C)=O)[C@@H](C)[C@@H](C)OC(=O)[C@@H]2C)O[C@@H](C)[C@@H]1OC(C)=O,inactive
18,CCC(=O)OCC(=O)[C@@]1(OC(=O)CC)[C@H](C)C[C@H]2[C@H]3[C@H]([C@@H](O)C[C@@]21C)[C@@]1(C)C=CC(=O)C=C1C[C@H]3Cl,inactive
19,CC(=O)N(CC(C)C(=O)O)c1c(I)cc(I)c(N)c1I (stereo not drawn),inactive
20,OCCO[C@@H]1[C@@H](O)[C@H](O)[C@@H](CO)O[C@@H]1O,inactive
21,C=C1CC[C@@H]2[C@](C)(CO)[C@H](O)CC[C@@]2(C)[C@@H]1C/C=C1/C(=O)OC[C@H]1O,inactive
22,CCCC(=O)O[C@]1(C(=O)COC(C)=O)CC[C@H]2[C@@H]3C[C@H](F)C4=CC(=O)C=C[C@]4(C)[C@@]3(F)[C@@H](O)C[C@@]21C,inactive
23,CC1(C)S[C@@H]2[C@H](NC(=O)C(C(=O)O)c3ccsc3)C(=O)N2[C@H]1C(=O)O (stereo partly drawn),inactive
24,C[C@H](CCC(=O)O)[C@H]1CC[C@H]2[C@@H]3[C@H](O)C[C@@H]4C[C@H](O)CC[C@]4(C)[C@H]3CC[C@]12C,inactive
25,CCCCCCC(O)C/C=C/CCCCCCCC(=O)O (stereo not drawn),inactive
26,COc1cc2c(cc1O)CCN[C@]21CS[C@@H]2c3c(OC(C)=O)c(C)c4c(c3[C@H](COC1=O)N1[C@@H]2[C@H]2c3c(cc(C)c(OC)c3O)C[C@@H]([C@@H]1O)N2C)OCO4,inactive
27,CC(C)NCC1CCc2cc(CO)c([N+](=O)[O-])cc2N1 (stereo not drawn),inactive
28,CCCCCC(CC)COC(=O)CC(C(=O)OCC(CC)CCCC)S(=O)(=O)O (stereo not drawn),inactive
